Laboratory results published in the supplement of paper PMC4166925.
± gives the standard deviation of the averaged measurements. Whole data set: some 33,000 sequences, median “E-score (dimensionless, -0.5 to 0.5)” near -0.049, cut for the highest 2% near 0.37. Many of the other results were omitted from the sample, so the highest values are more common in it than they were.

test system: T1, PmTbr T-box DNA-binding domain (GST fusion); experiment: PBM E-score of 8-mer (E-score (dimensionless, -0.5 to 0.5)); Tbr is Tbrain of the sea star Patiria miniata (Pm) or the sea urchin Strongylocentrotus purpuratus (Sp); higher = stronger binding preference; conditions: the construct has about 5 more residues each side
T1 sequence: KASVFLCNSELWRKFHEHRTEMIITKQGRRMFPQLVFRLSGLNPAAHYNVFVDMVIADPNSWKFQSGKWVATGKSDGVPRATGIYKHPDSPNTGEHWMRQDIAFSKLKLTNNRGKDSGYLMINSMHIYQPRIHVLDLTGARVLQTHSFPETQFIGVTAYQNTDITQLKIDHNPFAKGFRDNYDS
Experimental: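 Universal protein-binding microarray (Agilent AMADID 016060, 60-bp probes with a 35-bp variable region) incubated with 200 nM GST-fused Patiria miniata Tbr T-box DNA-binding domain (residues 272-466) in PBS pH 7.5. Scored for every ungapped 8-mer (given with its reverse complement) by the Universal PBM Analysis Suite as E-score (modified Wilcoxon-Mann-Whitney enrichment, range -0.5 to 0.5; >0.45 counts as bound) and Z-score of median probe intensity. Two replicate arrays (datasets 1 and 2).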
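Note: 200 nM protein in PBS on universal arrays averaged over duplicate arrays.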

Going from CCCACACA to GACACACC, the “PBM E-score of 8-mer” value rises from 0.17 ± 0.0076 to 0.287 ± 0.073.

Compared with CCCACACC, CCCACACG is lower in “PBM E-score of 8-mer” value: 0.43 ± 0.019 for the first, 0.0862 ± 0.0074 for the second.

Compared with CACACACC, ACCACACC is lower in “PBM E-score of 8-mer” value: 0.428 ± 0.021 for the first, 0.361 ± 0.023 for the second.

Compared with ATGCTCGG, GACGTCTC is lower in “PBM E-score of 8-mer” value: 0.00834 ± 0.022 for the first, -0.235 ± 0.013 for the second.

Going from GGGTAGGA to AACACCAA, the “PBM E-score of 8-mer” value rises from -0.205 ± 0.052 to 0.393 ± 0.011.

Going from GCCACCAC to GGCACCAC, the “PBM E-score of 8-mer” value rises from 0.122 ± 0.08 to 0.225 ± 0.022.

ACCACCAC and ACCACCAA are within error of each other in “PBM E-score of 8-mer” value: 0.0224 ± 0.049 for the first, 0.0394 ± 0.048 for the second.

Going from AACACCAT to AGCACCAC, the “PBM E-score of 8-mer” value falls from 0.3887 ± 0.0029 to 0.115 ± 0.054.

Compared with ATCACCAT, ACCACCAT is lower in “PBM E-score of 8-mer” value: 0.155 ± 0.014 for the first, 0.1243 ± 0.0012 for the second.

Going from GACACCAC to AACACCAC, the “PBM E-score of 8-mer” value falls from 0.393 ± 0.016 to 0.3719 ± 0.0024.

Going from GACACCAA to AATGCAGG, the “PBM E-score of 8-mer” value falls from 0.345 ± 0.0047 to -0.116 ± 0.0066.

Compared with GCACAGCC, ACAGTGTG is higher in “PBM E-score of 8-mer” value: -0.192 ± 0.031 for the first, 0.324 ± 0.025 for the second.

GGAGCATA and AGGCTGAA are within error of each other in “PBM E-score of 8-mer” value: -0.0893 ± 0.017 for the first, -0.124 ± 0.018 for the second.

Compared with AAACCAAG, CAAGCTCC is lower in “PBM E-score of 8-mer” value: -0.0652 ± 0.0092 for the first, -0.181 ± 0.059 for the second.

GCACCCTA and ACCCCCTC are within error of each other in “PBM E-score of 8-mer” value: 0.133 ± 0.089 for the first, -0.00817 ± 0.062 for the second.

Going from ATACCCTG to ACACCCTA, the “PBM E-score of 8-mer” value rises from -0.154 ± 0.04 to 0.383 ± 0.018.

First: CCACCCTA
Second: ACACCCTC
The “PBM E-score of 8-mer” value of the first is lower: 0.0728 ± 0.0043 for the first, 0.429 ± 0.0062 for the second.

ACCCCCTG and CCACCCTC are within error of each other in “PBM E-score of 8-mer” value: 0.0477 ± 0.028 for the first, 0.0601 ± 0.017 for the second.

Going from ACACCCTG to GAGCCATC, the “PBM E-score of 8-mer” value falls from 0.426 ± 0.026 to -0.0135 ± 0.0062.

Compared with GGAGTTCA, AAGGCGAT is higher in “PBM E-score of 8-mer” value: -0.0635 ± 0.036 for the first, 0.0522 ± 0.036 for the second.

Going from AGCAAACA to GATGAAGA, the “PBM E-score of 8-mer” value falls from 0.0237 ± 0.023 to -0.134 ± 0.051.

Going from CGTCAACA to TGTCAACA, the “PBM E-score of 8-mer” value rises from 0.311 ± 0.036 to 0.378 ± 0.0046.

First: GGTCAACA
Second: GCGCTCCC
The “PBM E-score of 8-mer” value of the first is higher: 0.123 ± 0.0043 for the first, -0.133 ± 0.028 for the second.

First: AGTTCGCG
Second: GATCCTGA
The “PBM E-score of 8-mer” value of the first is higher: 0.221 ± 0.038 for the first, -0.144 ± 0.049 for the second.

Going from CTCATCAC to CTTATCAC, the “PBM E-score of 8-mer” value rises from 0.249 ± 0.0053 to 0.331 ± 0.023.

Compared with GTCATCAC, ATTATCAC is higher in “PBM E-score of 8-mer” value: 0.2787 ± 0.00098 for the first, 0.38 ± 0.053 for the second.

First: ATCATCAC
Second: ATTATCAG
The “PBM E-score of 8-mer” value of the first is higher: 0.381 ± 0.008 for the first, -0.0355 ± 0.028 for the second.

ATAAACGG and CGTACCCC are within error of each other in “PBM E-score of 8-mer” value: -0.131 ± 0.087 for the first, -0.186 ± 0.063 for the second.

Going from GGTCGATA to CCTGAGAG, the “PBM E-score of 8-mer” value rises from 0.0375 ± 0.069 to 0.208 ± 0.03.

Going from CACAGCCG to CCGCGCGA, the “PBM E-score of 8-mer” value rises from -0.0675 ± 0.11 to 0.226 ± 0.0095.

ACGCGCGG and ACGCGCGC are within error of each other in “PBM E-score of 8-mer” value: 0.19 ± 0.031 for the first, 0.157 ± 0.033 for the second.

Going from ACGCGCGA to TCGCGCGA, the “PBM E-score of 8-mer” value rises from 0.3693 ± 0.0027 to 0.3886 ± 0.0024.

First: GCGCGCGA
Second: ATTCTTTG
The “PBM E-score of 8-mer” value of the first is higher: 0.2759 ± 0.00057 for the first, -0.109 ± 0.048 for the second.

First: AATCAACA
Second: ATTAGGGG
The “PBM E-score of 8-mer” value of the first is higher: 0.231 ± 0.033 for the first, -0.208 ± 0.071 for the second.

Compared with AACAGCCT, GGGTCTGA is lower in “PBM E-score of 8-mer” value: 0.145 ± 0.021 for the first, -0.157 ± 0.028 for the second.

First: AAGTGTCT
Second: CAGTGTCG
The “PBM E-score of 8-mer” value of the first is higher: 0.329 ± 0.022 for the first, 0.289 ± 0.0095 for the second.

Compared with GAGTGTCA, TAGTGTCA is lower in “PBM E-score of 8-mer” value: 0.436 ± 0.0041 for the first, 0.395 ± 0.027 for the second.

GATTGTCA and AAGTGTCC are within error of each other in “PBM E-score of 8-mer” value: 0.298 ± 0.0064 for the first, 0.281 ± 0.011 for the second.

Going from AAGTGTAT to AAGTGTCG, the “PBM E-score of 8-mer” value rises from 0.019 ± 0.037 to 0.44424 ± 0.0003.

Going from AAGTGTCA to GAGTGTCC, the “PBM E-score of 8-mer” value falls from 0.4726 ± 0.0035 to -0.0246 ± 0.07.

TCGTGTCA and CAGTGTCA are within error of each other in “PBM E-score of 8-mer” value: 0.305 ± 0.0037 for the first, 0.31 ± 0.017 for the second.

Compared with ACTGCTGG, AAGGCCAT is lower in “PBM E-score of 8-mer” value: -0.191 ± 0.0095 for the first, -0.225 ± 0.0052 for the second.

CAGCATTA and GAGGAGAA are within error of each other in “PBM E-score of 8-mer” value: -0.0723 ± 0.024 for the first, -0.158 ± 0.088 for the second.

Compared with CCTACCAG, GGCGAGCA is lower in “PBM E-score of 8-mer” value: 0.00153 ± 0.031 for the first, -0.102 ± 0.048 for the second.

CAATGTCG and CGTATTCA are within error of each other in “PBM E-score of 8-mer” value: 0.119 ± 0.014 for the first, 0.165 ± 0.051 for the second.

First: ACCTAGTG
Second: CCTTGAGC
The “PBM E-score of 8-mer” value of the first is higher: 0.223 ± 0.013 for the first, -0.11 ± 0.019 for the second.

Compared with ATGAGCAC, CTATGCAC is higher in “PBM E-score of 8-mer” value: -0.247 ± 0.061 for the first, -0.129 ± 0.042 for the second.

First: CCGCTAAA
Second: GCGCTAAC
The “PBM E-score of 8-mer” value of the first is lower: 0.275 ± 0.022 for the first, 0.4144 ± 0.0034 for the second.

TCGCTAAA and CCGCTAAC are within error of each other in “PBM E-score of 8-mer” value: 0.163 ± 0.043 for the first, 0.169 ± 0.038 for the second.

Going from ACGCTAAC to GCGCTAAA, the “PBM E-score of 8-mer” value rises from 0.257 ± 0.056 to 0.394 ± 0.012.

Going from GGCTAGAC to AGTTCACC, the “PBM E-score of 8-mer” value rises from -0.231 ± 0.029 to -0.0448 ± 0.0017.

Going from CGTTCAAG to CGTTCACA, the “PBM E-score of 8-mer” value rises from -0.177 ± 0.028 to 0.406 ± 0.012.

Compared with GGTTCACA, CGTTCACC is lower in “PBM E-score of 8-mer” value: 0.372 ± 0.0038 for the first, -0.0379 ± 0.073 for the second.

Compared with GGCTCACA, GGTTCATA is lower in “PBM E-score of 8-mer” value: 0.0846 ± 0.0034 for the first, 0.0267 ± 0.028 for the second.

First: AGTTCACG
Second: AGTTCACA
The “PBM E-score of 8-mer” value of the first is lower: 0.32 ± 0.02 for the first, 0.395 ± 0.0064 for the second.
